From PubChem BioAssay (Tox21)
Results filed as inconclusive are left out. Values without a mark were called inactive. The source made the active and inactive calls. Calls follow the shape of the dose curve; as a rule, active = well fitted inhibition curve with a large enough effect in the repeat runs; inconclusive = weak or mixed curves; inactive = no such curve, though single readings can be large or run the other way.

target: Cytochrome P450 2C19 (Homo sapiens) (UniProt P33261); experiment: Cytochrome P450 Family 2 Subfamily C Member 19 (CYP2C19) small molecule antagonists: luciferase reporter qHTS assay (AID 1671197); conditions: P450-Glo CYP2C19 enzyme, luciferin luminescence, 1 h; series mostly up to 115 µM; activity change, negative = inhibition: at the top concentration; also: nearly all actives have a fitted effect of over 65% in size
Outline: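 CYP2C19 P450-Glo, 1536-well qHTS. Cpd + enzyme/proluciferin substrate 10 min RT; + NADPH regen, 37C 1 h; stop with luciferin detection reagent, 20 min RT, luminescence (RLU). Pos ctrl ketoconazole.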
% is scaled to controls: 0 for no effect and ±100 for the full control effect; potency is read from the fitted curve at half-maximal effect.

Sequence of Cytochrome P450 2C19 (Homo sapiens) (P33261 whole entry, looked up): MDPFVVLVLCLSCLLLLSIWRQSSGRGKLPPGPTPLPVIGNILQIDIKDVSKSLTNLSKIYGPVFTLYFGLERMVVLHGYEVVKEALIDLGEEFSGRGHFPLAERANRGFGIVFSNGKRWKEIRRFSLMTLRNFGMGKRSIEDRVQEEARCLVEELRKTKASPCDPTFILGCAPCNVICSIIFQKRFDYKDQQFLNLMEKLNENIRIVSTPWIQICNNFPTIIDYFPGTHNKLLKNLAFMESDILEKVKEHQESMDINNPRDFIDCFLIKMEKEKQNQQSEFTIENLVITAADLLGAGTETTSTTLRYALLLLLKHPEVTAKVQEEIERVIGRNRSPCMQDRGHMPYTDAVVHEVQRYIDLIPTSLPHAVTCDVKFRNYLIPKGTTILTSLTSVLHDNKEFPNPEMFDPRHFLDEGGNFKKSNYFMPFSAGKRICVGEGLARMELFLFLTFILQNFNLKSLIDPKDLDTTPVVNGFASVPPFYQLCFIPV

`SCCc1cnccn1` was tested, and the Potency was 31.7 µM (active).
In the case of `COc1ccc(C)cc1`, the Potency is reported as 79.6 µM (active).
`CCN(CC)c1cccc(O)c1` was tested, and the Potency was 5.13 µM (active).
With `CC(C)(O)CCc1ccccc1` the Potency was 71 µM (active).
With `CCCCCCCCCCCCCOC(=O)CCSCCC(=O)OCCCCCCCCCCCCC` the Potency was 10.6 µM (active).
In the case of `Cc1cc(CCCOc2c(C)cc(-c3noc(C(F)(F)F)n3)cc2C)on1`, the Potency is reported as 21.9 µM (active).
In the case of `Cc1ccc(N(CC2=NCCN2)c2cccc(O)c2)cc1`, the Potency is reported as 17.4 µM (active).
For `CCC(Cl)CC(Cl)C(Cl)C(Cl)C(Cl)C(C)Cl` (centres undefined), the Potency was 1.73 µM (active).
With `CC(CO)(CO)C(=O)O` the Potency was 72.4 µM (active).

Going from `CCCCCCC(CO)CCCC` (centres undefined) to `CCC(CO)(CO)CO`, the “activity change, negative = inhibition” value rises from -3.3% to 19.8%.

Compared with `CC1CCC(C(C)CS)CC1S` (centres undefined), `C[C@@H]1C[C@H]2[C@@H]3CCC4=CC(=O)C=C[C@]4(C)[C@@]3(F)[C@@H](O)C[C@]2(C)[C@@]1(O)C(=O)COP(=O)(O)O` is lower in “activity change, negative = inhibition” value: -5.8% for the first, -6.2% for the second.

First: CC(=O)c1ccc[nH]1
Second: C/C(C=O)=C\c1ccccc1
The “activity change, negative = inhibition” value of the first is higher: 21.6% for the first, 4.32% for the second.

Going from `CC1C(C)(C)C2=C(C(=O)CCC2)C1(C)C` (centres undefined) to `O=C(c1ccccc1)C1CCC1`, the “activity change, negative = inhibition” value rises from -13.3% to 10.3%.

In the case of `CCC(C)(C)C(=O)O`, the “activity change, negative = inhibition” value is reported as 11%.

Going from `O=C1[C@@H]2[C@H]3CC[C@H](C3)[C@@H]2C(=O)N1CCCCN1CCN(c2ncccn2)CC1` to `CCOC(=O)c1ccc(NC(=O)CN2CCCCC2)cc1`, the “activity change, negative = inhibition” value falls from 16% [at 52.9 µM] to -5.83% [at 52.9 µM].

With `FC(F)(F)C(F)(F)C(F)(F)C(F)(F)CCI` the “activity change, negative = inhibition” value was 9.08% [at 52.9 µM].

target: Cytochrome P450 2C9 (Homo sapiens) (UniProt P11712); experiment: Cytochrome P450 Family 2 Subfamily C Member 9 (CYP2C9) small molecule antagonists: luciferase reporter qHTS assay (AID 1671198); conditions: P450-Glo CYP2C9 enzyme assay, luciferin luminescence; series mostly up to 115 µM; activity change, negative = inhibition: at the top concentration; also: nearly all actives have a fitted effect of over 50% in size
Outline: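 CYP2C9 activity was measured with a P450-Glo proluciferin substrate. Enzyme–substrate mix was held with compound for 10 min at room temperature, then NADPH regeneration solution was added for 1 h at 37C. Luciferin product was read as luminescence.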

Sequence of Cytochrome P450 2C9 (Homo sapiens) (P11712 whole entry, looked up): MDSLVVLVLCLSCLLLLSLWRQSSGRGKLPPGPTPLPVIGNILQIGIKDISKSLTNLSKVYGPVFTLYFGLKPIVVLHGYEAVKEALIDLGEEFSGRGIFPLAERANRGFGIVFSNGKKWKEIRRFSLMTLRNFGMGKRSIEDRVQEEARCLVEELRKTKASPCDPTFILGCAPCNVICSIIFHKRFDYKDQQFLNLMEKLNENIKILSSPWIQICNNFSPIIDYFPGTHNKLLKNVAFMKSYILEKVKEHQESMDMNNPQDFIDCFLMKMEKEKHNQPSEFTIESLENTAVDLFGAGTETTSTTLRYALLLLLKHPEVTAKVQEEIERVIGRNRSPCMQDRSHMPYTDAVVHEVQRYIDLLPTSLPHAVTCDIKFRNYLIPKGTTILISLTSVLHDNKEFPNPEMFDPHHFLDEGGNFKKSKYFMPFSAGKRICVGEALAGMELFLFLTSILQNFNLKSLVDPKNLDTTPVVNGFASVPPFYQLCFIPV

Compared with `O=C1NC(=O)c2cccc3cccc1c23`, `O=S(=O)(Cl)c1c(Cl)cccc1Cl` is lower in “activity change, negative = inhibition” value: 66.9% for the first, -9.29% for the second.

First: CCCCCCC(CO)CCCC (centres undefined)
Second: CCCCCCCC(=O)OCCCCCC
The “activity change, negative = inhibition” value of the first is lower: -11% for the first, -5.56% for the second.

Compared with `CCC(CO)(CO)CO`, `CC(CO)(CO)C(=O)O` is lower in “activity change, negative = inhibition” value: 6.05% for the first, -9.52% for the second.

First: CC(=O)C(C)=O
Second: CCC(C)(C)C(=O)O
The “activity change, negative = inhibition” value of the first is lower: -4.39% for the first, 6.62% for the second.

Going from `COc1ccc(C)cc1` to `C/C(C=O)=C\c1ccccc1`, the “activity change, negative = inhibition” value rises from -7.2% to 6.11%.

Compared with `CC(C)(C)CCCCCCOC(=O)c1ccccc1C(=O)OCCCCCCC(C)(C)C`, `CC(C)(O)CCc1ccccc1` is lower in “activity change, negative = inhibition” value: -12.3% for the first, -17.6% for the second.

Going from `COC(OC)OC` to `C=CC(=O)NC(C)C`, the “activity change, negative = inhibition” value falls from 7.65% to 2.82%.

Compared with `CC(=O)c1ccc[nH]1`, `O=C(c1ccccc1)C1CCC1` is higher in “activity change, negative = inhibition” value: -17.2% for the first, -7.62% for the second.

Going from `CC1C(C)(C)C2=C(C(=O)CCC2)C1(C)C` (centres undefined) to `C[C@@H]1C[C@H]2[C@@H]3CCC4=CC(=O)C=C[C@]4(C)[C@@]3(F)[C@@H](O)C[C@]2(C)[C@@]1(O)C(=O)COP(=O)(O)O`, the “activity change, negative = inhibition” value falls from -11.2% to -19.8%.

Going from `CC(=O)OCCC1CCCCC1` to `Nc1c(Cl)cc(Cl)cc1[N+](=O)[O-]`, the “activity change, negative = inhibition” value falls from -5.2% to -8.08%.

Going from `CCN(CC)CC(=O)Nc1c(C)cccc1C(=O)OC` to `COc1cc(NS(=O)(=O)c2ccc(N)cc2)nc(C)n1`, the “activity change, negative = inhibition” value falls from 9.41% [at 53 µM] to -9.78% [at 53 µM].

Compared with `O=C(O)CCC(=O)OC[C@@H](NC(=O)C(Cl)Cl)[C@H](O)c1ccc([N+](=O)[O-])cc1`, `O=C1[C@@H]2[C@H]3CC[C@H](C3)[C@@H]2C(=O)N1CCCCN1CCN(c2ncccn2)CC1` is higher in “activity change, negative = inhibition” value: -18.5% [at 53 µM] for the first, 0.253% [at 53 µM] for the second.

First: Cc1ccc(N(CC2=NCCN2)c2cccc(O)c2)cc1
Second: FC(F)(F)C(F)(F)C(F)(F)C(F)(F)CCI
The “activity change, negative = inhibition” value of the first is higher: -7.6% [at 53 µM] for the first, -11.7% [at 53 µM] for the second.

For `CCOC(=O)Oc1ccc(CCNC(=O)[C@H](CCSC)NC(C)=O)cc1OC(=O)OCC`, the Potency was 17.4 µM (active).
`Cc1cc(CCCOc2c(C)cc(-c3noc(C(F)(F)F)n3)cc2C)on1` was tested, and the Potency was 8.71 µM (active).
`CCCCCCCCCCCSCC(=O)O` was tested, and the Potency was 71 µM (active).
`CCC(Cl)CC(Cl)C(Cl)C(Cl)C(Cl)C(C)Cl` (centres undefined) was tested, and the Potency was 1.38 µM (active).

target: Cytochrome P450 1A2 (Homo sapiens) (UniProt P05177); experiment: Cytochrome P450 Family 1 Subfamily A Member 2 (CYP1A2) small molecule antagonists: luciferase reporter qHTS assay (AID 1671199); conditions: P450-Glo CYP1A2 enzyme, luciferin luminescence, 1 h; series mostly up to 115 µM; activity change, negative = inhibition: at the top concentration; also: nearly all actives have a fitted effect of over 50% in size
Outline: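 P450-Glo CYP1A2, 1536-well qHTS: enzyme/proluciferin substrate + cpd (DMSO), 10 min RT; NADPH regen, 1 h RT; detection reagent, 20 min; luminescence, RLU.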

Sequence of Cytochrome P450 1A2 (Homo sapiens) (P05177 whole entry, looked up): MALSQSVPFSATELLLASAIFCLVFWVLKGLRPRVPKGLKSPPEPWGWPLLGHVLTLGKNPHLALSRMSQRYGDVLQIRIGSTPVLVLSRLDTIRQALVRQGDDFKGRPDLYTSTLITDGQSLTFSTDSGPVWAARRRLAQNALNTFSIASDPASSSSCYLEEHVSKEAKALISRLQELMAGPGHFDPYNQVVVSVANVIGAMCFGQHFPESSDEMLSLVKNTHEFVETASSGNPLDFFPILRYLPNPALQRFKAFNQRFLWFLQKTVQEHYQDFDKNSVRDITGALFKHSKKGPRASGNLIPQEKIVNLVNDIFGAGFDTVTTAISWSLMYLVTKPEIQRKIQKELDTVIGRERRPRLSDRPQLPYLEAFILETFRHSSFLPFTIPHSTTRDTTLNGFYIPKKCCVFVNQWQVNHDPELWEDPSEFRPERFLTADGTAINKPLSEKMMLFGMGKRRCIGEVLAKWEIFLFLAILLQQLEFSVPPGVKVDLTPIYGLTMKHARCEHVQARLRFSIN

`O=C1NC(=O)c2cccc3cccc1c23` was tested, and the Potency was 3.17 µM (active).
For `SCCc1cnccn1`, the Potency was 35.6 µM (active).
`c1ccc(CNc2ncnc3c2ncn3C2CCCCO2)cc1` (centres undefined) was tested, and the Potency was 28.3 µM (active).
`CCN(CC)c1cccc(O)c1` was tested, and the Potency was 64.6 µM (active).
In the case of `Nc1ccc(N=Nc2ccc(N)cc2)cc1`, the Potency is reported as 10 µM (active).
`Nc1c(Cl)cc(Cl)cc1[N+](=O)[O-]` was tested, and the Potency was 5.64 µM (active).
In the case of `CCOC(=O)c1ccc(NC(=O)CN2CCCCC2)cc1`, the Potency is reported as 32.3 µM (active).

Going from `CCCCCCC(CO)CCCC` (centres undefined) to `CCCCCCCC(=O)OCCCCCC`, the “activity change, negative = inhibition” value rises from -22.2% to -6.92%.

Compared with `O=S(=O)(Cl)c1c(Cl)cccc1Cl`, `O=C(c1ccccc1)C1CCC1` is lower in “activity change, negative = inhibition” value: -9.03% for the first, -24.5% for the second.

Going from `CCC(CO)(CO)CO` to `CCC(C)(C)C(=O)O`, the “activity change, negative = inhibition” value falls from -8.23% to -9.26%.

Going from `CC1CCC(C(C)CS)CC1S` (centres undefined) to `C[C@@H]1C[C@H]2[C@@H]3CCC4=CC(=O)C=C[C@]4(C)[C@@]3(F)[C@@H](O)C[C@]2(C)[C@@]1(O)C(=O)COP(=O)(O)O`, the “activity change, negative = inhibition” value rises from -18.2% to -11.9%.

First: CC(=O)C(C)=O
Second: C/C(C=O)=C\c1ccccc1
The “activity change, negative = inhibition” value of the first is lower: -19.8% for the first, -11.8% for the second.

Compared with `CC(C)(C)CCCCCCOC(=O)c1ccccc1C(=O)OCCCCCCC(C)(C)C`, `CCCCCCCCCCCSCC(=O)O` is lower in “activity change, negative = inhibition” value: -16.6% for the first, -20.4% for the second.

For `COC(OC)OC`, the “activity change, negative = inhibition” value was -9.23%.

Going from `CCN(CC)CC(=O)Nc1c(C)cccc1C(=O)OC` to `Cc1cccc(C)c1NC(=O)c1cc(S(N)(=O)=O)c(Cl)cc1O`, the “activity change, negative = inhibition” value rises from -6.59% [at 53 µM] to 12.1% [at 53 µM].

First: O=C(O)CCC(=O)OC[C@@H](NC(=O)C(Cl)Cl)[C@H](O)c1ccc([N+](=O)[O-])cc1
Second: CCOC(=O)Oc1ccc(CCNC(=O)[C@H](CCSC)NC(C)=O)cc1OC(=O)OCC
The “activity change, negative = inhibition” value of the first is higher: 12.6% [at 53 µM] for the first, -23.2% [at 53 µM] for the second.

Compared with `O=C1[C@@H]2[C@H]3CC[C@H](C3)[C@@H]2C(=O)N1CCCCN1CCN(c2ncccn2)CC1`, `COc1cc(NS(=O)(=O)c2ccc(N)cc2)nc(C)n1` is lower in “activity change, negative = inhibition” value: 12.6% [at 53 µM] for the first, 10.1% [at 53 µM] for the second.

Going from `Cc1ccc(N(CC2=NCCN2)c2cccc(O)c2)cc1` to `FC(F)(F)C(F)(F)C(F)(F)C(F)(F)CCI`, the “activity change, negative = inhibition” value rises from -23.4% [at 53 µM] to -21.5% [at 53 µM].
